# C diff growth – C. difficile growth inhibitors, primary screen, HTS; growth activity, negative = inhibition, % at 16 µg/mL (by protocol); Clostridium difficile clinical isolate growth, OD600, 24 h; stronger effect = lower value; 0.25% of 86,000 active;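 active means mean growth activity at or below -80% and every replicate also at or below -80%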;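 further: 0% = DMSO wells and -100% = levofloxacin 16 µg/mL wells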
# Pf Dd2 inh – P. falciparum Dd2 growth inhibitors, primary screen, SYBR Green fluorescence, single dose replicates. 72 h; stronger effect = lower value. activity change, % at 10 µM. 2.3% of 94,000 active; in the data active means activity change below about -80%
# Numbers without * were called inactive; ? = inconclusive; . = not tested or not shown. Hits are enriched below; roughly 2.4% of the tested compounds scored in any of these assays.
SMILES,C diff growth,Pf Dd2 inh
COc1ccc(NC(=O)Nc2ccc3c(c2)C(=O)N([C@@H](C)CO)C[C@H](C)[C@H](CN(C)Cc2ccc(C(F)(F)F)cc2)OCCCC[C@@H](C)O3)cc1,10,-30
C[C@@H]1CN([C@@H](C)CO)C(=O)Cc2cc(NS(C)(=O)=O)ccc2O[C@@H]1CN(C)Cc1ccc(C(=O)Nc2ccccc2N)cc1,1,8
C[C@H]1CCCCO[C@@H](CN(C)Cc2ccccc2)[C@@H](C)CN([C@@H](C)CO)C(=O)c2cc(NC(=O)Nc3ccc(C(F)(F)F)cc3)ccc2O1,23,-86*
COc1ccc(S(=O)(=O)Nc2ccc3c(c2)CC(=O)N([C@@H](C)CO)C[C@H](C)[C@H](CN(C)Cc2ccc(C(=O)Nc4ccccc4N)cc2)O3)cc1,0,-79
O=C(C1CCCC1)N1CC[C@@H]2[C@H]1c1cc(C3=CCCCC3)ccc1N[C@@H]2CO,6,-92*
C[C@H]1CN([C@@H](C)CO)S(=O)(=O)c2ccc(-c3ccncc3)cc2O[C@H]1CN(C)Cc1ccccc1,2,-35
Cc1ccccc1S(=O)(=O)NCC[C@H]1CC[C@@H](NC(=O)C2CCC2)[C@H](CO)O1,0,-20
C[C@@H]1CN([C@H](C)CO)C(=O)c2cc(NC(=O)Nc3ccccc3)ccc2O[C@@H](C)CCCCO[C@H]1CN(C)S(=O)(=O)c1ccccc1,.,-79
C[C@H]1CN([C@@H](C)CO)C(=O)c2cccc(NC(=O)CCCCCC(=O)Nc3ccccc3N)c2O[C@@H]1CN(C)Cc1ccc(Oc2ccccc2)cc1,-4,-82*
C[C@H](CO)N1C[C@H](C)[C@@H](CN(C)S(=O)(=O)c2ccc(Cl)cc2)OCCCC[C@H](C)Oc2ccc(NS(=O)(=O)c3cccs3)cc2C1=O,-11,.
C[C@@H]1CN([C@H](C)CO)C(=O)Cc2cc(NS(=O)(=O)c3ccccc3)ccc2O[C@@H]1CN(C)S(C)(=O)=O,5,5
C[C@@H]1CN([C@@H](C)CO)C(=O)c2cc(NC(=O)Cc3cn(C)c4ccccc34)ccc2O[C@@H]1CN(C)Cc1ccc(C(=O)Nc2ccccc2N)cc1,.,-69
Cc1ccc(S(=O)(=O)N(C)C[C@H]2OCCCC[C@H](C)Oc3ccc(NC(=O)Nc4ccccc4)cc3C(=O)N([C@H](C)CO)C[C@@H]2C)cc1,3,-71
COc1ccc(CN(C)C[C@@H]2Oc3c(NC(=O)Nc4ccc(C(F)(F)F)cc4)cccc3C(=O)N([C@H](C)CO)C[C@@H]2C)cc1,17,-2
CCCN(C)C[C@H]1OCCCC[C@H](C)Oc2ccc(NS(=O)(=O)c3ccc(Cl)cc3)cc2C(=O)N([C@H](C)CO)C[C@H]1C,2,-28
C[C@@H]1CN([C@H](C)CO)C(=O)c2cccc(NC(=O)CCCCCC(=O)Nc3ccccc3N)c2O[C@@H]1CN(C)Cc1ccncc1,3,31
CCCNC(=O)N[C@@H]1C=C[C@H](CC(=O)NC2CCCCC2)O[C@H]1CO,.,18
O=C(O)C[C@@H]1C[C@@H]2c3cc(NS(=O)(=O)c4ccccc4)ccc3O[C@@H]2[C@H](CO)O1,0,-94*
CCS(=O)(=O)N1CCC2(CC1)CN(Cc1ccccc1OC)[C@@H](CO)c1c2c2ccc(OC)cc2n1C,1,-63
C[C@@H]1CN([C@H](C)CO)C(=O)c2cc(NC(=O)Cc3cn(C)c4ccccc34)ccc2O[C@H]1CN(C)S(=O)(=O)c1cccs1,.,-21
Cc1cc(C(=O)Nc2cccc3c2O[C@H](CN(C)S(C)(=O)=O)[C@@H](C)CN([C@H](C)CO)C3=O)n(C)n1,6,7
O=C(CC1CC1)N1CC(=O)N2[C@@H](CO)[C@@H](c3ccc(-c4ccccc4)cc3)[C@@H]2C1,29,-46
C[C@@H]1CCCCO[C@@H](CN(C)C(=O)c2ccccc2)[C@H](C)CN([C@@H](C)CO)C(=O)c2cc(NC(=O)CCCN(C)C)ccc2O1,-3,22
COc1ccc(S(=O)(=O)N2CCC3(CC2)CN(C(=O)CN(C)C)[C@@H](CO)c2c3c3ccc(OC)cc3n2C)cc1,-4,-88*
N#C[C@H]1[C@@H](c2ccc(C#Cc3ccccc3F)cc2)[C@H](CO)N1C(=O)C1CCCC1,18,-66
SMILES,C diff growth,Pf Dd2 inh
O=C(N[C@H]1CC[C@@H](CC(=O)N2CCC(Cc3ccccc3)CC2)O[C@@H]1CO)c1cnccn1,0,-7
C[C@@H]1CN([C@H](C)CO)C(=O)Cc2cc(NC(=O)Nc3ccccc3)ccc2O[C@H]1CN(C)CC1CC1,-6,-16
COc1cccc(C#Cc2cnc3c(c2)C(=O)N([C@H](C)CO)C[C@H](C)[C@H](CN(C)C(=O)C2CCCCC2)O3)c1,0,-86*
OC[C@@H]1Nc2ccc(C#Cc3ccc(F)cc3)cc2[C@H]2NCC[C@@H]12,48,-89*
C[C@H](CO)N1C[C@H](C)[C@H](CN(C)Cc2ccc(-c3ccccc3)cc2)OCc2ccccc2-c2ccccc2C1=O,8,-87*
COc1cccc(S(=O)(=O)N(C)C[C@@H]2OCc3ccccc3-c3c(n(C)c4ccccc34)C(=O)N([C@@H](C)CO)C[C@@H]2C)c1,-7,-85*
CCCN(C)C[C@H]1OCCCC[C@@H](C)Oc2ccc(NS(=O)(=O)c3cccs3)cc2C(=O)N([C@H](C)CO)C[C@@H]1C,-2,-86*
CNC[C@@H]1Oc2cc(C#CC(C)(C)O)ccc2S(=O)(=O)N([C@H](C)CO)C[C@H]1C,-5,-24
COc1ccc(NC(=O)Nc2cccc3c2O[C@@H](CN(C)Cc2ccncc2)[C@H](C)CN([C@@H](C)CO)C3=O)cc1,0,-2
CCCN(C)C[C@H]1Oc2ncc(Br)cc2C(=O)N([C@H](C)CO)C[C@H]1C,8,-20
C[C@@H]1CCCCO[C@@H](CN(C)Cc2ccc(Cl)c(Cl)c2)[C@@H](C)CN([C@H](C)CO)C(=O)c2cc(NC(=O)Nc3ccc4c(c3)OCO4)ccc2O1,-3,39
CO[C@H]1CN(C)C(=O)c2ccc(NC(=O)c3ccc(-c4ccccc4)cc3)cc2OC[C@H](C)NC[C@H]1C,.,-74
Cc1noc(C)c1NC(=O)Nc1ccc2c(c1)C(=O)N(C)[C@@H]1CC[C@@H](CC(=O)NCc3ccc(Cl)cc3)O[C@@H]1CO2,-3,.
O=C(c1cccnc1)N1C[C@H]2[C@@H](c3ccccc31)[C@@H](CO)N2C(=O)C1CCOCC1,1,-23
C[C@@H]1CN([C@@H](C)CO)C(=O)c2cc(NC(=O)Nc3ccccc3)ccc2O[C@@H](C)CCCCO[C@@H]1CN(C)Cc1ccc2c(c1)OCO2,5,?
CC(=O)N(C)C[C@@H]1[C@@H](c2ccc(C3=CCCC3)cc2)[C@@H](CO)N1CC1CC1,-7,-24
CCCc1cn([C@H]2C[C@@H]3O[C@H](CO)CC[C@@H]3O[C@@H]2CCc2ccc(-c3cccc(OC)c3)cc2)nn1,18,-69
C[C@H](CO)N1C[C@H](C)[C@@H](CN(C)C(=O)Nc2ccc3c(c2)OCO3)Oc2c(NC(=O)c3nc4ccccc4s3)cccc2C1=O,.,-45
C[C@H]1CN([C@@H](C)CO)C(=O)c2cccc(NC(=O)Nc3ccc4c(c3)OCO4)c2O[C@@H]1CN(C)Cc1ccc(C(=O)Nc2ccccc2N)cc1,5,-85*
C[C@@H]1CCCCO[C@H](CN(C)S(=O)(=O)c2ccccc2)[C@@H](C)CN([C@@H](C)CO)C(=O)c2cc(NC(=O)C3CCCCC3)ccc2O1,-2,-80*
